Source: PubChem BioAssay (Tox21)
Values joined by “and” are separate entries in the source; they are usually repeats but may differ in a detail not shown here. Equal entries are not always repeated. Records with an inconclusive call do not appear. Entries that show only a call come without a potency. A structure can be active in one record and inactive in another. Active and inactive are the calls of the source. Unless noted, the call rests on the fitted dose curve; in most records, active means well fitted curve in the direction sought with a large enough effect in the repeat runs; inconclusive means weak or mixed curves; inactive means no such curve, though single readings can be large; an effect the other way counts as inactive or inconclusive.

Assays:
[1] = Caspase-3/7 induction in CHO-K1 cells by small molecules, qHTS cell viability counter screen (AID 1346979); further: nearly all actives have a fitted effect of over 35% in size
In short: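 Seeding: 1,500 CHO-K1 cells/well. Rest: 5hr, 37C. Treatment: compounds in DMSO, 16hr. Read: CellTiter-Fluor, 1hr, fluorescence.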

[2] = Caspase-3/7 induction in CHO-K1 cells by small molecules, qHTS assay (AID 1346980); further: nearly all actives have a fitted effect of over 15% in size
In short: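 Wild-type CHO-K1 cells exposed to compounds for 17hr at 37 C, 5% CO2. Caspase-3/7 activity then measured by Caspase-Glo 3/7 luminescence after 30min at room temperature.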

[3] = biological target: Nuclear receptor subfamily 1 group I member 2 (Homo sapiens) (UniProt O75469); assay: Human pregnane X receptor (PXR) small molecule agonists, qHTS assay (AID 1346982); further: nearly all actives have a fitted effect of over 35% in size; further: potency means the concentration at half of the fitted maximal effect
In short: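 Luminescence (ONE-Glo, 30 min RT) after 24 hr compound exposure of PXR-Luc HepG2 cells; cells rested 5 hr post-plating in 5% charcoal-stripped FBS medium.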

[4] = biological target: Acetylcholinesterase (Homo sapiens) (UniProt P22303); assay: Acetylcholinesterase (AChE) small molecule antagonists: colormetric cell-based qHTS assay (AID 1347395; calls by dose curve; further: nearly all actives have a fitted effect of over 30% in size; further: potency means the concentration at half of the fitted maximal effect)
In short: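 Quantitative HTS in attached SH-SY5Y cells: 30 min compound exposure, then 90 min with acetylthiocholine and DTNB at 37 C; colour from thiocholine reports AChE activity.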

[5] = biological target: Acetylcholinesterase (Homo sapiens) (UniProt P22303); assay: Acetylcholinesterase (AChE) small molecule antagonists: fluorescence cell-based qHTS assay (AID 1347398; calls by dose curve; further: nearly all actives have a fitted effect of over 50% in size; further: potency means the concentration at half of the fitted maximal effect); details: Potency: AChE activity
In short: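 SH-SY5Y cells (2000/well), attached overnight, incubated with compound 30 min at 37 C. Acetylthiocholine plus Thiolite Green then added for 40 min at room temperature. Thiocholine fluorescence (Ex/Em 490/520 nm) reports cellular AChE activity.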

[6] = biological target: Acetylcholinesterase (Homo sapiens) (UniProt P22303); assay: Acetylcholinesterase (AChE) small molecule antagonists: enzyme-based qHTS assay with human liver microsomes (AID 1347399; calls by dose curve; further: nearly all actives have a fitted effect of over 60% in size); details: Potency: qHTS inhibition
In short: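 Recombinant human AChE (50 mU/mL in the enzyme mix) and human liver microsomes (0.25 mg/mL final) were preincubated with compound and NADPH (0.25 mg/mL final) for 30 min at 37 C. Acetylthiocholine/DTNB was then added; thiocholine was read colorimetrically after 10 min at room temperature.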

[7] = biological target: Cytochrome P450 2D6 (Homo sapiens) (UniProt P10635); assay: Cytochrome P450 Family 2 Subfamily D Member 6 (CYP2D6) small molecule antagonists: luciferase reporter qHTS assay (AID 1671196); further: nearly all actives have a fitted effect of over 50% in size; further: potency means the concentration at half of the fitted maximal effect
In short: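 Inhibition of CYP2D6 was gauged by loss of luminescence, since light produced tracks the luciferin generated from a proluciferin substrate. A 10 min room-temperature preincubation preceded 1 h NADPH-supported turnover.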

[8] = biological target: Cytochrome P450 2C19 (Homo sapiens) (UniProt P33261); assay: Cytochrome P450 Family 2 Subfamily C Member 19 (CYP2C19) small molecule antagonists: luciferase reporter qHTS assay (AID 1671197); further: nearly all actives have a fitted effect of over 65% in size; further: potency means the concentration at half of the fitted maximal effect
In short: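 P450-Glo CYP2C19 system: enzyme-substrate mix with compound 10 min at room temperature, then NADPH regeneration solution, 1 h at 37C. Proluciferin-to-luciferin conversion detected by luminescence after 20 min with detection reagent; ketoconazole as positive control.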

[9] = biological target: Cytochrome P450 2C9 (Homo sapiens) (UniProt P11712); assay: Cytochrome P450 Family 2 Subfamily C Member 9 (CYP2C9) small molecule antagonists: luciferase reporter qHTS assay (AID 1671198); further: nearly all actives have a fitted effect of over 50% in size; further: potency means the concentration at half of the fitted maximal effect
In short: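 P450-Glo proluciferin substrate with CYP2C9 enzyme; 10 min RT preincubation, then NADPH regeneration 1 h at 37C; luciferin detection reagent 20 min RT, luminescence in relative luminescence units.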

[10] = biological target: Voltage-gated inwardly rectifying potassium channel KCNH2 (Homo sapiens) (UniProt Q12809); assay: Human Ether-a-go-go-Related Gene (hERG) channel small molecule antagonists: fluorescence cell-based qHTS assay (AID 1671200); further: nearly all actives have a fitted effect of over 50% in size; further: potency means the concentration at half of the fitted maximal effect
In short: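 First, 1000 cells per well are seeded and cultured overnight at 37 C. Next, FluxOR II dye is loaded for 1 h at room temperature, protected from light. After 10 more minutes, stimulus is added and fluorescence is read.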

[11] = Caspase-3/7 induction in HepG2 cells by small molecules, qHTS cell viability counter screen (AID 1346981); further: series mostly up to about 92 µM; nearly all actives have a fitted effect of over 30% in size
In short: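 Counter screen for cytotoxicity: HepG2 exposed 16 hr to compounds, then CellTiter-Fluor viability signal (fluorescence, 1 hr reagent incubation).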

[12] = biological target: Cytochrome P450 3A4 (Homo sapiens) (UniProt P08684); assay: Cytochrome P450 Family 3 Subfamily A Member 4 (CYP3A4) small molecule antagonists: luciferase reporter qHTS assay (AID 1671201)
In short: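 Enzyme and proluciferin substrate are mixed with test chemicals for 10 min, then NADPH regeneration system drives turnover for 1 h at room temperature. A detection reagent halts the reaction; luminescence after 20 min gives relative activity.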

[13] = biological target: Nuclear receptor subfamily 1 group I member 2 (Rattus norvegicus) (UniProt Q9R1A7); assay: Rat pregnane X receptor (rPXR) activation by small molecules, qHTS assay (AID 1346983); details: rPXR luciferase reporter cells, One-Glo luminescence, 24 h; stronger effect = higher value; further: nearly all actives have a fitted effect of over 20% in size
In short: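 Cell-based rPXR activation assay: rPXR cells, 2,000 per well, rested 5hr at 37 C, then exposed to compounds in DMSO for 24 hr at 37 C. Luciferase activity read by One-Glo luminescence after 30 min at room temperature.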

Sequence of Acetylcholinesterase (Homo sapiens) (P22303 whole entry, looked up): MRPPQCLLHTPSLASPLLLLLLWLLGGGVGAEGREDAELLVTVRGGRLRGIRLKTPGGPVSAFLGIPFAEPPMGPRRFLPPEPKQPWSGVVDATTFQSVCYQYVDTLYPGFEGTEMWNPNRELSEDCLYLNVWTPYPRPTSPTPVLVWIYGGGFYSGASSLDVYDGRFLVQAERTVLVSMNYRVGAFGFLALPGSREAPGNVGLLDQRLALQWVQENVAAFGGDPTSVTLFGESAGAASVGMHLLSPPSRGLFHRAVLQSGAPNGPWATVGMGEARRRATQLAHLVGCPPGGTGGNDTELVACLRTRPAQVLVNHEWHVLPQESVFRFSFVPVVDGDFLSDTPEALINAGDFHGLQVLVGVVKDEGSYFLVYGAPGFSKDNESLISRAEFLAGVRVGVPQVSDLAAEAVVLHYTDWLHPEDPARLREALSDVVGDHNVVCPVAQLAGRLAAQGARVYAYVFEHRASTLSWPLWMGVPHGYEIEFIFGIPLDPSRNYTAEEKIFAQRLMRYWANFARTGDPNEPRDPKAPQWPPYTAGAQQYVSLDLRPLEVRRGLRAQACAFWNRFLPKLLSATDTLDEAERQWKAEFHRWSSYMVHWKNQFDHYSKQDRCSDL
Sequence of Voltage-gated inwardly rectifying potassium channel KCNH2 (Homo sapiens) (Q12809 whole entry, looked up): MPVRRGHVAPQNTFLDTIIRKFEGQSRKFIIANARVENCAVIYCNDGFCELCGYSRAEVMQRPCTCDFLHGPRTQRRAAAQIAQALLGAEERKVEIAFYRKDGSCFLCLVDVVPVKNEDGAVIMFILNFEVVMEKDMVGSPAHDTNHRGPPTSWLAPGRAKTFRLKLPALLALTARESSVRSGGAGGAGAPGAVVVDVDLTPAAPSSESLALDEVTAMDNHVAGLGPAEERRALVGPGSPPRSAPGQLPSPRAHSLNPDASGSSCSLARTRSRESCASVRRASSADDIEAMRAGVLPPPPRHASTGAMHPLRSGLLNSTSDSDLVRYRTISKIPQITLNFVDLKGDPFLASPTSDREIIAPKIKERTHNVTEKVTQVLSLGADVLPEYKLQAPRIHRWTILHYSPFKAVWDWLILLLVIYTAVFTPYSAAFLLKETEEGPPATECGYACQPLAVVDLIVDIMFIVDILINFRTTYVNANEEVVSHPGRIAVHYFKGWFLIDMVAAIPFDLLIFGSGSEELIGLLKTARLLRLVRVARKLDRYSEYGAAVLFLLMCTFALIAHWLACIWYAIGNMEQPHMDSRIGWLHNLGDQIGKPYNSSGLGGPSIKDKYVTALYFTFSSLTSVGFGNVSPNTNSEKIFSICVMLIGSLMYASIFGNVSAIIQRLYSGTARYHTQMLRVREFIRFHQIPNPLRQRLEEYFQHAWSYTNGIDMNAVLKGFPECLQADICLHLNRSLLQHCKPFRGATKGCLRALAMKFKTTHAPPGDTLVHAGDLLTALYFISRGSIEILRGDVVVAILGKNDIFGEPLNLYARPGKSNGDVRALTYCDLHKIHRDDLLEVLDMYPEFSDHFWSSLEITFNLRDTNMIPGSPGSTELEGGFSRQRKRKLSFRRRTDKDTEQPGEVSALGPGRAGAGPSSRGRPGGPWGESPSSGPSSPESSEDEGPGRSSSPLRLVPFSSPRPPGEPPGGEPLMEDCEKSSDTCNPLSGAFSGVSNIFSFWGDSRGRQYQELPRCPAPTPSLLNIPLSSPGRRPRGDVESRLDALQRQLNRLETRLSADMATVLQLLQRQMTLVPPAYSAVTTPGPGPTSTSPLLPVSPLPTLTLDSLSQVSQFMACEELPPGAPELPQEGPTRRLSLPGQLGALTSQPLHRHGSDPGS
Sequence of Cytochrome P450 2C9 (Homo sapiens) (P11712 whole entry, looked up): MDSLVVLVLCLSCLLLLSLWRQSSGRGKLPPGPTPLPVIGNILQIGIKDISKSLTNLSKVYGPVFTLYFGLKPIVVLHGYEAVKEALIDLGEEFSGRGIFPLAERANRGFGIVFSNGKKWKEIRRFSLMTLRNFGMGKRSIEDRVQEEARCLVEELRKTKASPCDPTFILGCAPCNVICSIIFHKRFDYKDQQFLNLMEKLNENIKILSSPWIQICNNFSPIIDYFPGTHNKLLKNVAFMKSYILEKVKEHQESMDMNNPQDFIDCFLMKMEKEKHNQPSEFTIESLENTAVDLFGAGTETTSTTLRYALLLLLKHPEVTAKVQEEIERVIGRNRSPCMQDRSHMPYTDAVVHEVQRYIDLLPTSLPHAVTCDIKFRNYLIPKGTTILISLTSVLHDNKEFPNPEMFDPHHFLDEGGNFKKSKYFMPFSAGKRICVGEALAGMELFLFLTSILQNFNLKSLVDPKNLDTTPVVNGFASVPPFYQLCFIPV
Sequence of Nuclear receptor subfamily 1 group I member 2 (Homo sapiens) (O75469 whole entry, looked up): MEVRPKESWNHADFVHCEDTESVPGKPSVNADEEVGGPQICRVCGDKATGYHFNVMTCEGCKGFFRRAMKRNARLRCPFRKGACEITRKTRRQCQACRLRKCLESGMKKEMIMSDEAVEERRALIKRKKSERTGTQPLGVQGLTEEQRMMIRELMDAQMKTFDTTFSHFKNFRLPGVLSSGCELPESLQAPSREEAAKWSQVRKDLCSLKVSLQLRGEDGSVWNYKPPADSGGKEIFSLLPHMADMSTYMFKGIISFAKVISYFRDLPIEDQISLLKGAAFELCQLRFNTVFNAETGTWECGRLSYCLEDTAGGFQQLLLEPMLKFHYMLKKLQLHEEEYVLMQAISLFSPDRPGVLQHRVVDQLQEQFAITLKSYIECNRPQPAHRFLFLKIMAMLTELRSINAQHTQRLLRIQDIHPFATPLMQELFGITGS
Sequence of Cytochrome P450 2D6 (Homo sapiens) (P10635 whole entry, looked up): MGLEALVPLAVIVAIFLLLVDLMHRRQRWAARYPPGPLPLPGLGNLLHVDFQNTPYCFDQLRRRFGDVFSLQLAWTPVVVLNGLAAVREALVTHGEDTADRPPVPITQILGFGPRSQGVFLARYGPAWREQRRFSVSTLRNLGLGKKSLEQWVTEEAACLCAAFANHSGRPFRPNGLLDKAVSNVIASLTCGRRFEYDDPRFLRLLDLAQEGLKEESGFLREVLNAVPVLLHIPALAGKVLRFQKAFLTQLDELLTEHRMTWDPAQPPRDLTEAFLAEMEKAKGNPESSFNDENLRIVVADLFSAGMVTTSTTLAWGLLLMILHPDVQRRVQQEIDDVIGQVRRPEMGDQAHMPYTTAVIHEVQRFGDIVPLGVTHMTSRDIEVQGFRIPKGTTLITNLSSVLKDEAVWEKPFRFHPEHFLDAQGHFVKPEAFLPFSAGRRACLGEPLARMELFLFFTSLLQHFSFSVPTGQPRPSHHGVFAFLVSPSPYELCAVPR
Sequence of Cytochrome P450 3A4 (Homo sapiens) (P08684 whole entry, looked up): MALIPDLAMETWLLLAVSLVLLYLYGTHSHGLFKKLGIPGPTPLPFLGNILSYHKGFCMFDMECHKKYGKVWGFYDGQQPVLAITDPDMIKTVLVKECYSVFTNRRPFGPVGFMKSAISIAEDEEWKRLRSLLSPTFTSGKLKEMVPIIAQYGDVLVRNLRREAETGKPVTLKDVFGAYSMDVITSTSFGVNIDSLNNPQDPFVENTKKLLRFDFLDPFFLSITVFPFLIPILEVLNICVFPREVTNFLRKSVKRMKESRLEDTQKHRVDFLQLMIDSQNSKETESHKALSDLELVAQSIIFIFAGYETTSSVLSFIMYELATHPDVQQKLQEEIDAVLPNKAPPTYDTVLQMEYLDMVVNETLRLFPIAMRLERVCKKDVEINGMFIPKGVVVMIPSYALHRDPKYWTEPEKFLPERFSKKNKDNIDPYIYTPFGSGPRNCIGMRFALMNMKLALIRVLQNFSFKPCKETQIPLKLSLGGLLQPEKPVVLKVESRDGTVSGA
Sequence of Cytochrome P450 2C19 (Homo sapiens) (P33261 whole entry, looked up): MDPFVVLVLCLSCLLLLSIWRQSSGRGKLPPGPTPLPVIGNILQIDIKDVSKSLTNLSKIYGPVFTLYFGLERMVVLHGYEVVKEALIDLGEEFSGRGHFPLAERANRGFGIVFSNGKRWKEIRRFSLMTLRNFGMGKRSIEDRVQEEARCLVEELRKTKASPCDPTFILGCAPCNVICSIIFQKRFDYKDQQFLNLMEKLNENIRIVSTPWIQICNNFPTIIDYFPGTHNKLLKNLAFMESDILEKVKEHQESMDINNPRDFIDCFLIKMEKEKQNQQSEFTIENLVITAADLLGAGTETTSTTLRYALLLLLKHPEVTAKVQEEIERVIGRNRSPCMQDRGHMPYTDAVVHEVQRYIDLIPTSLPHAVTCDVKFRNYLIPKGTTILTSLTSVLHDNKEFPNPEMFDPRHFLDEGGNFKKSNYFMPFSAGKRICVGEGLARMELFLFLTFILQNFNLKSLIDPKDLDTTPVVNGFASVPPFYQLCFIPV
Sequence of Nuclear receptor subfamily 1 group I member 2 (Rattus norvegicus) (Q9R1A7 whole entry, looked up): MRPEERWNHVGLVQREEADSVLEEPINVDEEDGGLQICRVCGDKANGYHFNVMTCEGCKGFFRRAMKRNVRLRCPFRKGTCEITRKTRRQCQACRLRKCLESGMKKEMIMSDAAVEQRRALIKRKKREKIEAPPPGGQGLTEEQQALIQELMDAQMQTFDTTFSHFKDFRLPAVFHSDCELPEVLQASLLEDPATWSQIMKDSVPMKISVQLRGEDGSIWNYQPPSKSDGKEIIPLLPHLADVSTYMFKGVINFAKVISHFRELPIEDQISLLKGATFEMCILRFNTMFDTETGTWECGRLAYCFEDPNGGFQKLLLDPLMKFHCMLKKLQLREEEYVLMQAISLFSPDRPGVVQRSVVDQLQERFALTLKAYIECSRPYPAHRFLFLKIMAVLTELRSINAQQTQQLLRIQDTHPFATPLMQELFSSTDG

Compound | Potency [1] | Potency [2] | Potency [3] | Potency [4] | Potency [5] | Potency [6] | Potency [7] | Potency [8] | Potency [9] | Potency [10] | Potency [11] | Potency [12] | max activation [13]
CCC(=O)C(CC(C)N(C)C)(c1ccccc1)c1ccccc1 (centres undefined) | inactive | inactive | 8.67 µM (active) and 60.7 µM (active) | inactive | inactive | inactive | 2.01 µM (active) and 996 nM (active) and 1.53 µM (active) | inactive | inactive | 43.8 µM (active) |  |  | 
COc1ccc(N)cc1 | inactive | inactive | 60.6 µM (active) |  |  |  |  | 39.9 µM (active) [middle of 4 runs] | 39.9 µM (active) | inactive | inactive | inactive | 
CCCCn1cc[n+](C)c1 | inactive | inactive |  |  |  |  |  |  |  | inactive | inactive |  | 
CC(=O)O | inactive | inactive |  |  |  |  |  |  |  | inactive | inactive |  | 
CCCCCCCCCCn1cc[n+](C)c1 |  | inactive |  | 39.8 µM (active) [middle of 6 runs] | 35.7 µM (active) [middle of 6 runs] | inactive |  | 40.3 µM (active) and 3.26 µM (active) and inactive | 5.7 µM (active) and inactive and 32.6 µM (active) |  | inactive | inactive | 
CCC[N+]1(C)CCCC1 | inactive | inactive | inactive |  |  |  | inactive | inactive | inactive | inactive | inactive | inactive | 
CCCC[N+]1(C)CCCC1 | inactive | inactive | inactive |  |  |  | inactive | inactive and 40.2 µM (active) | inactive | inactive | inactive | inactive | 
O=S(=O)(O)O | inactive | inactive |  |  |  |  |  |  |  | inactive | inactive |  | 
CC[N+](CC)(CC)CC | inactive | inactive |  |  |  |  |  |  |  | inactive | inactive |  | -1.28% (inactive)
CCCCn1cc[n+](C)c1C | inactive | inactive | inactive |  |  |  | inactive | inactive | inactive | inactive | inactive | inactive | 
COP(=O)(OC)C(O)C(Cl)(Cl)Cl (centres undefined) | inactive | inactive |  |  |  |  |  |  |  | inactive | inactive |  | 
